Sampled rows, rich in hits. Any-hit rate of the full collection: about 4.2%.
TCR act: activators of T cell receptors; primary human leukocytes, anti-CD3, IL-2 HTRF, 48 h; 330,000 tested, under 10 active; AID 504894; Potency, µM (top dose mostly 9.22 µM), usual class: activators
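Activity was scored as IL-2 release from primary human leukocytes given only a TCR signal (a-CD3 beads) plus compound for 48 hr. Detection used a two-antibody HTRF format read at 665nm.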
Sfp inh: inhibitors of Bacillus subtilis Sfp phosphopantetheinyl transferase; Biochemical Sfp PPTase activity, qHTS; Potency, µM, actives largely listed as inhibitors; 310,000 compounds, 3.5% hits;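 note: the enzyme is Sfp with the accession as filed and its product quenches rhodamine fluorescence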
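Step 1, compound plus 15 nM Sfp-PPTase, 15 min, room temperature. Step 2, add rhodamine-CoA (5 uM) and BHQ-2-YbbR (12.5 uM). Step 3, read 525/598 nm fluorescence at 0 and 30 min.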
uPA generation: blocks generation of uPA at the cell surface; cell surface uPA generation assay, qHTS; Potency, µM (doses to about 38.3 µM), actives largely listed as inhibitors; 330,000 compounds, 0.31% hits; active = well fitted inhibition curve with a large enough effect; inconclusive = small, poorly fitted or top-dose-only effect; inactive = no such curve, though single readings can be large or run the other way; tested in mouse RAW 264.7 cells; note: nearly all actives have a fitted effect of over 55% in size
ClpP mod: qHTS Assay for Activators of ClpP; ATP-dependent Clp protease proteolytic subunit (Bacillus subtilis (strain 168)), P80244; purified B. subtilis ClpP, FRET peptide cleavage, 20 min; Potency, µM (highest dose often 57.5 µM); 340,000 compounds, 1.9% hits; AID 651965, 2013; active = well fitted falling curve with a large enough effect; inconclusive = small, poorly fitted or top-dose-only effect; inactive = no such curve, though single readings can be large or run the other way; note: the source files actives as falling curves though it sought activators and does not explain the sign; nearly all actives have a fitted effect of over 65% in size
Target sequence (P80244 whole entry, looked up): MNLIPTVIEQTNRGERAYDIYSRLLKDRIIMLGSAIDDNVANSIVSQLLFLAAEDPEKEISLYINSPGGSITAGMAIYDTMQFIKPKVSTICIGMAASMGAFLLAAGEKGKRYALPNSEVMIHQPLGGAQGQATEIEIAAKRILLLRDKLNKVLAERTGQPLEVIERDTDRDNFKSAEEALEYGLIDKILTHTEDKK
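ClpP 10 microg/mL final, pH 8 Tris/KCl buffer with BSA, glycerol, Tween-20; compound pinned in; FRET-FV substrate; RT 20 min; Ex320/Em430; ΔFRET vs ADEP 5.8 microM, DMSO, no enzyme.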
Each line names hits and unclear results; the compound was inactive in the other large screens; ! = not active in a repeat. Unless noted, calls come from the whole dose curve; as a rule, active = well fitted curve in the direction sought with a large enough effect; inconclusive = small, poorly fitted or top-dose-only effect, or another doubt; inactive = no such curve, though single readings can be large; an effect the other way counts as inactive or inconclusive.

O=c1cc(-c2cccc(-c3ccc(C(F)(F)F)cc3)c2)c2cc3c(cc2o1)OCO3	none (no result: TCR act, uPA generation, ClpP mod)
CC1(C)CC(Cc2ccc(C(F)(F)F)cn2)N(C(=O)OC(C)(C)C)C1 (stereo not given)	none (no result: TCR act, Sfp inh, uPA generation)
CC(=O)NC1C(O)O[C@H](C(=O)O)[C@@H](O)[C@@H]1O (stereo not given in full)	none (no result: TCR act, uPA generation, ClpP mod)
O=C(O)CCc1ccc(-c2ccc(Br)cc2)o1	Sfp inh 18µM
O=C(Nc1ccc(Cl)c(Cl)c1)Nc1nccs1	Sfp inh 56µM, uPA generation 3.2µM
O=C1CC(c2ccccc2)Oc2cc(O)ccc21 (stereo not given)	none (no result: ClpP mod)
CCc1nc2oc3cc(OC)ccc3c(=O)c2c(=O)n1Cc1ccco1	Sfp inh 35.5µM
CCN(CC)C(=O)C1=C(C)N(Cc2ccc(F)cc2)C(=O)C(CC(=O)NCCCN(C)C)C1 (stereo not given)	none (no result: TCR act, Sfp inh, uPA generation)
O=c1c2c(nc3c(-c4cccc5ccccc45)c[nH]n13)CCC2	ClpP mod 11.2µM
COc1cc(NC(=O)COc2ccccc2[N+](=O)[O-])ccc1NC(=O)c1cccs1	Sfp inh 16µM (no result: ClpP mod)
O=c1c2c(nc3c(-c4ccc(Cl)cc4)c[nH]n13)CCCC2	ClpP mod 14.1µM
CCOC(=O)N1CCN(S(=O)(=O)c2ccc(C(=O)Nc3ccc4c(c3)C(=O)NC4=O)cc2)CC1	ClpP mod 20µM
CCS(=O)(=O)NCC(c1ccco1)N1CCN(c2ccc(OC)cc2)CC1 (stereo not given)	none (no result: TCR act, Sfp inh, uPA generation)
c1nc(NCc2ccc3c(c2)OCO3)c2[nH]cnc2n1	none (no result: TCR act, Sfp inh, uPA generation)
Cc1ccc(NC(=O)c2ccccc2F)nc1	ClpP mod 15.8µM
COc1ccc(C)cc1NC(=O)CSc1nnc(-c2ccco2)n1N	none
CN1CCC(N(C)CC(=O)Nc2ccc3c(c2)OC(F)(F)O3)CC1	Sfp inh 50µM (no result: ClpP mod)
Cc1ccc(CN2C(=O)N/C(=C\c3ccc(-c4ccc(C(=O)O)cc4C)o3)C2=O)cc1	none
O=S1(=O)C=C(Sc2nc3ccccc3s2)c2ccccc21	Sfp inh 50µM
CCOCCOC(=O)c1[nH]c2c(c1C)C(=O)CC(c1ccc(OC)c(OC)c1)C2 (stereo not given)	none (no result: ClpP mod)
O=C(Nc1ccccc1)Nc1cccc2ccccc12	none (no result: ClpP mod)
S=c1[nH]cc(-c2ccccc2)[nH]1	none
Cc1c(Cc2ccc3c(c2)OCO3)sc(NC(=O)C2CC2)c1C(N)=O	Sfp inh 20µM (no result: ClpP mod)
Cc1cc2c(cc1S(=O)(=O)N1CCN(c3cccc(C)c3C)CC1)OCCN2C	ClpP mod 28.2µM
CCOc1ccc(-n2nc(CO)c(C(=O)NCc3ccccn3)n2)cc1	ClpP mod 11µM (no result: TCR act, Sfp inh, uPA generation)
O=C(Nc1nc2c(s1)CCCC2)c1ccc2ncsc2c1	Sfp inh 25.1µM, uPA generation inconclusive
CCC(=O)N(CCc1ccccc1)Cc1cc2cc3c(cc2[nH]c1=O)OCO3	ClpP mod 14µM (no result: uPA generation)
CC(C)COC(=O)CNc1n[nH]c(=S)[nH]c1=O	Sfp inh inconclusive
Cc1ccc2cccc(CC(=O)NN)c2c1	none (no result: TCR act, Sfp inh, uPA generation)
COCCNC(=O)CSc1cn(CC(=O)N2CCCCCC2)c2ccccc12	none (no result: TCR act, Sfp inh, uPA generation)
COc1cc(C)c2ccccc2n1	none (no result: TCR act, Sfp inh, uPA generation)
Nc1cccc(/C=C/c2ccnc3ccccc23)c1	none (no result: TCR act, Sfp inh, uPA generation)
O=C(c1ccco1)N1CCN(C(=O)c2ccc(-c3ccc(Cl)cc3)o2)CC1	none (no result: Sfp inh)
Cc1ccc2c(c1)NC(=O)C(CC(=O)NCCCN1CCCC1)O2 (stereo not given)	none
CCN1C=C(C(=O)OC)C(c2cccc(C)c2)C(C(=O)OC)=C1	ClpP mod 6.3µM
CCOc1ccc(Oc2nc(NCC(C)C)nc(N3CCOCC3)n2)nn1	none (no result: TCR act, Sfp inh, uPA generation)
c1ccc(-n2ncc3c(NCc4ccccn4)ncnc32)cc1	ClpP mod 13µM (no result: uPA generation)
O=C(Oc1cc(-c2ccccc2)no1)c1ccc(Cl)cc1	ClpP mod 40µM
CCCOc1ccccc1C1C(C(=O)OC)=CN(C(C)C)C=C1C(=O)OC	ClpP mod 16µM
Cc1ccc(-n2c(=O)[nH]c3c(C(N)=O)nc(CC(C)C)nc32)cc1	ClpP mod 28.2µM
CCN(CC)C(=O)CC(c1ccccc1)c1ccco1 (stereo not given)	none (no result: uPA generation)
COc1ccccc1N1CCN(/N=C\c2ccc(C)o2)CC1	Sfp inh 79µM
COc1cc2c(cc1NC(=O)Nc1ccc(F)cc1)oc1ccccc12	Sfp inh inconclusive
S=C(NCC1CCCO1)c1ccc(Br)cc1 (stereo not given)	Sfp inh 20µM (no result: TCR act)
C#CCOCCOCCOCCNc1nc(N2CCN(C(=O)[C@H]([C@@H](C)CC)n3cc([C@@H](N)CC(C)C)nn3)CC2)nc(N2CCN(C(=O)[C@H](Cc3cc4ccccc4[nH]3)n3cc([C@@H](N)CC(C)C)nn3)CC2)n1	none (no result: TCR act, uPA generation, ClpP mod)
O=c1[nH]c2cc3c(cc2cc1CN(Cc1cccs1)Cc1nnnn1Cc1ccco1)OCCO3	Sfp inh 20µM, ClpP mod inconclusive
Cc1ccc(-n2nc(-c3cccnc3)cc2C(=O)N2CCOCC2)c(C)c1	none
CC(=O)Nc1ccc(OCCOc2ccc([N+](=O)[O-])cc2)cc1	Sfp inh 89µM
Cc1ccc(C)c(NC(=O)c2cc(S(=O)(=O)N3CCCCCC3)ccc2F)c1	none (no result: TCR act, Sfp inh, uPA generation)
CC(=O)OCOC(c1ccc2ccccc2c1)P(=O)(OCOC(C)=O)OCOC(C)=O (stereo not given)	none (no result: TCR act, uPA generation, ClpP mod)
O=C1CCCC2=C1C(c1ccc(O)cc1)c1c(ccc3ccccc13)N2 (stereo not given)	Sfp inh 50µM (no result: ClpP mod)
Cc1ccc[n+](C(C(=S)NCc2ccco2)=C([O-])c2ccccc2Cl)c1	none (no result: Sfp inh)
O=C(NNc1nc2ccccc2s1)Nc1ccc(Cl)c(Cl)c1	Sfp inh 56µM
Cc1c(C#N)c(=O)oc2ccc3ccccc3c12	ClpP mod 7.9µM
CCOC(=O)c1nnn(C(CC)C(=O)Nc2c(C)cccc2C)c1C(=O)OCC (stereo not given)	none (no result: TCR act, Sfp inh, uPA generation)
COc1cc(C)ccc1OCCCn1c(-c2ccc(Cl)cc2)nc2ccccc2c1=O	none (no result: TCR act, Sfp inh, uPA generation)
CC(=O)N(CC(=O)O)c1ccccc1	ClpP mod 17.8µM
COc1cc(OC)c(NC(=O)C2=C(C)C(=O)OC23CCCCCC3)cc1Cl	none (no result: TCR act, Sfp inh, uPA generation)
CCN=C1S/C(=C\c2ccc(Sc3ccc(Cl)cc3)o2)C(=O)N1CC	none
CN(C)CCCN(C(=O)c1cc(-c2cccs2)nc2ccccc12)c1nc2ccc(F)cc2s1	Sfp inh 50µM
Cc1c(CC(=O)O)c(=O)oc2cc3occ(-c4ccc(F)cc4)c3cc12	Sfp inh 39.8µM
CCOCCCNC(=S)N(CCO)Cc1cc2cc3c(cc2[nH]c1=O)OCCO3	Sfp inh 56µM, uPA generation inconclusive
COc1cc2c(cc1OC)C(C)N(C(=O)c1cc3n(n1)C(C(F)(F)F)CC(c1ccco1)N3)CC2 (stereo not given)	Sfp inh 39.8µM
Cc1cc(-c2ccccc2)n2nc(-c3cccc(Br)c3)cc2n1	none (no result: TCR act, Sfp inh, uPA generation)
CCN(CCCNC(=O)c1nn(-c2ccc(OC)c(Cl)c2)c(=O)c2c1c1ccccc1n2C)c1cccc(C)c1	none (no result: TCR act, Sfp inh, uPA generation)
CCOc1ccccc1CNS(=O)(=O)c1ccc2[nH]c(=O)ccc2c1	none (no result: TCR act, Sfp inh, uPA generation)
Cc1ccc(-c2cc3nc(-c4ccc(Br)cc4)cc(N)n3n2)cc1	ClpP mod 28µM
N#Cc1nc(-c2ccco2)oc1N1CCN(c2cccc(Cl)c2)CC1	ClpP mod 32µM
Cc1ccccc1N(CC(=O)N/N=C/c1ccc(N(C)C)cc1)C(=O)c1ccccc1	ClpP mod 35µM
O=C(O)/C=C\C(=O)Nc1ccccc1C(=O)NCc1ccccc1	ClpP mod 3.98µM
O=c1c(S(=O)(=O)c2ccccc2)cn(Cc2cccc(F)c2)c2cc(N3CCOCC3)c(F)cc12	ClpP mod 28µM (no result: TCR act, Sfp inh, uPA generation)
